Out of some 5,500 compounds screened, about 2,000 (36%) were called active. Inconclusive results (about 18%) are left out. Cut-off read from the data, not from the text of the source: active = normalized growth mostly below about 0.91 (no sharp cut-off); inconclusive = no clear call, values can overlap the other calls; inactive = mostly above about 0.92. Some of the results follow.
Assay: chemical genetic growth profiling, strain panel (AID 1159580);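 note: tested at 20 µM; growth read once vehicle control cultures reached saturation at 30 °C; 1 = growth at the plate median or of vehicle wells; lower values mean less growth of the strain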
Details: growth OD

Measured: normalized growth

CCCC(C)C1(CC)C(=O)NC(=O)NC1=O (configuration not stated)
inactive: S. cerevisiae deletion strains, locus YJR075W, strain HOC1, hits give low values 1.04 | S. cerevisiae deletion strains, locus YKL009W, strain mrt4, hits give low values 1.03 | S. cerevisiae deletion strains, locus YKL068W, hits give low values 1.01 | S. cerevisiae deletion strains, locus YKL085W, strain MDH1 (second series), hits give low values 1.02 | S. cerevisiae deletion strains, locus YKL085W, strain MDH1, hits give low values 1.02 | S. cerevisiae deletion strains, locus YKL160W, strain elf1, hits give low values 1 | S. cerevisiae deletion strains, locus YKL190W, strain CNB1, hits give low values 1.02 | S. cerevisiae deletion strains, locus YKR001C, strain vps1, hits give low values 1.03 | S. cerevisiae deletion strains, locus YKR026C, strain gcn3, hits give low values 0.998 | S. cerevisiae deletion strains, locus YKR091W, strain srl3, hits give low values 1 | S. cerevisiae deletion strains, locus YLL001W, strain dnm1, hits give low values 0.994 | S. cerevisiae deletion strains, locus YLL026W, hits give low values 1 | S. cerevisiae deletion strains, locus YLL041C, strain sdh2, hits give low values 1 | S. cerevisiae deletion strains, locus YLR027C, strain aat2, hits give low values 0.998 | S. cerevisiae deletion strains, locus YLR039C, strain RIC1, hits give low values 1.1 | S. cerevisiae deletion strains, locus YLR058C, strain SHM2, hits give low values 1.01 | S. cerevisiae deletion strains, locus YLR102C, strain apc9, hits give low values 1.02 | S. cerevisiae deletion strains, locus YLR113W, strain HOG1, hits give low values 0.985 | S. cerevisiae deletion strains, locus YLR221C, strain rsa3, hits give low values 1 | S. cerevisiae deletion strains, locus YLR258W, strain gsy2, hits give low values 1 | S. cerevisiae deletion strains, locus YLR262C, strain YPT6 (second series), hits give low values 1.02 | S. cerevisiae deletion strains, locus YLR262C, strain YPT6, hits give low values 1.11 | S. cerevisiae deletion strains, locus YLR268W, strain sec22, hits give low values 1.01 | S. cerevisiae deletion strains, locus YLR320W, strain mms22, hits give low values 1.01 | S. cerevisiae deletion strains, locus YLR330W, strain CHS5, hits give low values 1.01 | S. cerevisiae deletion strains, locus YLR342W, strain FKS1 (second series), hits give low values 1.04 | S. cerevisiae deletion strains, locus YLR342W, strain FKS1, hits give low values 1 | S. cerevisiae deletion strains, locus YLR357W, strain rsc2, hits give low values 0.984 | S. cerevisiae deletion strains, locus YLR370C, strain arc18, hits give low values 1 | S. cerevisiae deletion strains, locus YLR371W, strain rom2, hits give low values 1.02 | S. cerevisiae deletion strains, locus YLR384C, strain iki3, hits give low values 0.996 | S. cerevisiae deletion strains, locus YLR418C, strain cdc73, hits give low values 1.05 | S. cerevisiae deletion strains, locus YML016C, strain PPZ1, hits give low values 1.01 | S. cerevisiae deletion strains, locus YML032C, strain rad52, hits give low values 1.02 | S. cerevisiae deletion strains, locus YML120C, strain ndi1, hits give low values 1.02 | S. cerevisiae deletion strains, locus YML124C, strain tub3, hits give low values 1.02 | S. cerevisiae deletion strains, locus YMR058W, strain fet3, hits give low values 1.01 | S. cerevisiae deletion strains, locus YMR078C, strain ctf18, hits give low values 1.02 | S. cerevisiae deletion strains, locus YMR125W, strain sto1, hits give low values 0.996 | S. cerevisiae deletion strains, locus YMR129W, hits give low values 0.997 | S. cerevisiae deletion strains, locus YMR205C, strain PFK2, hits give low values 0.992 | S. cerevisiae deletion strains, locus YMR223W, strain ubp8, hits give low values 1.04 | S. cerevisiae deletion strains, locus YMR231W, strain pep5, hits give low values 1 | S. cerevisiae deletion strains, locus YMR263W, strain SAP30, hits give low values 1.02 | S. cerevisiae deletion strains, locus YMR307W, strain GAS1, hits give low values 1.12 | S. cerevisiae deletion strains, locus YNL067W, strain RPL9B, hits give low values 1.01 | S. cerevisiae deletion strains, locus YNL071W, strain lat1, hits give low values 1.01 | S. cerevisiae deletion strains, locus YNL128W, strain TEP1, hits give low values 1.02 | S. cerevisiae deletion strains, locus YNL153C, strain GIM3, hits give low values 1 | S. cerevisiae deletion strains, locus YNL183C, strain NPR1, hits give low values 0.922 | S. cerevisiae deletion strains, locus YNL209W, strain ssb2, hits give low values 1 | S. cerevisiae deletion strains, locus YNL233W, strain BNI4, hits give low values 1.01 | S. cerevisiae deletion strains, locus YNL248C, strain rpa49, hits give low values 1 | S. cerevisiae deletion strains, locus YNL250W, strain rad50, hits give low values 1.02 | S. cerevisiae deletion strains, locus YNL271C, strain bni1, hits give low values 1.03 | S. cerevisiae deletion strains, locus YNL298W, strain CLA4, hits give low values 1.03 | S. cerevisiae deletion strains, locus YNL307C, strain MCK1, hits give low values 1.03 | S. cerevisiae deletion strains, locus YNL322C, strain KRE1 (second series), hits give low values 0.997 | S. cerevisiae deletion strains, locus YNL322C, strain KRE1, hits give low values 1.01 | S. cerevisiae deletion strains, locus YNR049C, strain mso1, hits give low values 0.998 | S. cerevisiae deletion strains, locus YNR052C, strain pop2, hits give low values 1.02 | S. cerevisiae deletion strains, locus YOL006C, strain TOP1, hits give low values 1.07 | S. cerevisiae deletion strains, locus YOL012C, strain htz1 1.23 | S. cerevisiae deletion strains, locus YOL147C, strain pex11, hits give low values 1 | S. cerevisiae deletion strains, locus YOR001W, strain rrp6, hits give low values 0.999 | S. cerevisiae deletion strains, locus YOR061W, strain CKA2, hits give low values 1.02 | S. cerevisiae deletion strains, locus YOR069W, strain VPS5, hits give low values 1.01 | S. cerevisiae deletion strains, locus YOR070C, strain gyp1, hits give low values 1 | S. cerevisiae deletion strains, locus YOR080W, strain dia2, hits give low values 0.998 | S. cerevisiae deletion strains, locus YOR083W, strain WHI5, hits give low values 1.01 | S. cerevisiae deletion strains, locus YOR106W, strain vam3, hits give low values 1.02 | S. cerevisiae deletion strains, locus YOR136W, strain idh2, hits give low values 1.02 | S. cerevisiae deletion strains, locus YOR144C, strain elg1, hits give low values 1.01 | S. cerevisiae deletion strains, locus YOR184W, strain ser1, hits give low values 1.06 | S. cerevisiae deletion strains, locus YOR231W, strain MKK1, hits give low values 0.996 | S. cerevisiae deletion strains, locus YOR265W, strain rbl2, hits give low values 1 | S. cerevisiae deletion strains, locus YOR270C, strain vph1, hits give low values 1.01 | S. cerevisiae deletion strains, locus YOR290C, strain snf2, hits give low values 1.02 | S. cerevisiae deletion strains, locus YOR316C, strain cot1, hits give low values 1.03 | S. cerevisiae deletion strains, locus YPL051W, strain arl3, hits give low values 1.01 | S. cerevisiae deletion strains, locus YPL055C, strain LGE1, hits give low values 1.04 | S. cerevisiae deletion strains, locus YPL078C, strain atp4, hits give low values 0.999 | S. cerevisiae deletion strains, locus YPL106C, strain sse1, hits give low values 0.996 | S. cerevisiae deletion strains, locus YPL240C, strain hsp82, hits give low values 1.02 | S. cerevisiae deletion strains, locus YPL241C, strain CIN2, hits give low values 1.01 | S. cerevisiae deletion strains, locus YPL256C, strain CLN2, hits give low values 0.981 | S. cerevisiae deletion strains, locus YPR119W, strain clb2, hits give low values 1.01 | S. cerevisiae deletion strains, locus YPR141C, strain kar3, hits give low values 1.02 | S. cerevisiae deletion strains, locus YPR163C, strain tif3, hits give low values 1.01 | S. cerevisiae deletion strains, locus YPR167C, strain met16, hits give low values 1.02 | S. cerevisiae deletion strains, strain wtn01, hits give low values 1.02 | S. cerevisiae strains, strain wild type, hits give low values 1.01

Source: PubChem BioAssay AID1159580 (chemical genetic matrix, 2015)
